Data: the supplement of paper PMC11732987, “Enantioselective OTUD7B fragment discovery through chemoproteomics screening and high-throughput optimisation” (Communications Chemistry, 2025)

Assays:
Assay in all cases: log2 ratio of Biotin-Ahx-Ub-VS probe labelling (fragment/DMSO); higher = less target engagement (more negative = stronger competition), active = hit call of the paper (q ≤ 0.05, log2 ratio ≤ -1)
Conditions in all cases: compound concentration: 200 uM; treatment time: 3 h
[1] = molecular target: T1, OTUD6B (UniProt Q8N6M0)
T1 sequence (whole entry): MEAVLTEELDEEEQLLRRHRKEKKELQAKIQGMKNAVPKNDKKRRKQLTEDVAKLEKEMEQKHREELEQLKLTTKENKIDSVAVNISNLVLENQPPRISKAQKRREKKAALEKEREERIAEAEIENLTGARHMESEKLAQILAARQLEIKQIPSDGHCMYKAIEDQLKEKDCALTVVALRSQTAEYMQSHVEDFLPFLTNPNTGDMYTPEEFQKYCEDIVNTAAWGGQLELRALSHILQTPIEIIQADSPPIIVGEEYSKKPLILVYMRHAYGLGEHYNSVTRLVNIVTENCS
How it was run: (§1)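 HEK293T lysate, 495 µg per sample in Tris/CHAPS/IGEPAL buffer with protease inhibitors, was treated in triplicate with fragment at 200 µM or vehicle for 3 h and then with Biotin-Ahx-Ub-VS at 0.5 µM final for 1 h. Labelled DUBs were NeutrAvidin-enriched, digested with LysC and trypsin, and run by diaPASEF LC-MS/MS. Spectronaut label-free quantities were global-median-normalised, and values are average log2 fragment/vehicle ratios by unpaired t-test on proteins with ≥2 unique peptides.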

[2] = molecular target: T2, OTUD7B (UniProt Q6GQQ9)
T2 sequence (whole entry): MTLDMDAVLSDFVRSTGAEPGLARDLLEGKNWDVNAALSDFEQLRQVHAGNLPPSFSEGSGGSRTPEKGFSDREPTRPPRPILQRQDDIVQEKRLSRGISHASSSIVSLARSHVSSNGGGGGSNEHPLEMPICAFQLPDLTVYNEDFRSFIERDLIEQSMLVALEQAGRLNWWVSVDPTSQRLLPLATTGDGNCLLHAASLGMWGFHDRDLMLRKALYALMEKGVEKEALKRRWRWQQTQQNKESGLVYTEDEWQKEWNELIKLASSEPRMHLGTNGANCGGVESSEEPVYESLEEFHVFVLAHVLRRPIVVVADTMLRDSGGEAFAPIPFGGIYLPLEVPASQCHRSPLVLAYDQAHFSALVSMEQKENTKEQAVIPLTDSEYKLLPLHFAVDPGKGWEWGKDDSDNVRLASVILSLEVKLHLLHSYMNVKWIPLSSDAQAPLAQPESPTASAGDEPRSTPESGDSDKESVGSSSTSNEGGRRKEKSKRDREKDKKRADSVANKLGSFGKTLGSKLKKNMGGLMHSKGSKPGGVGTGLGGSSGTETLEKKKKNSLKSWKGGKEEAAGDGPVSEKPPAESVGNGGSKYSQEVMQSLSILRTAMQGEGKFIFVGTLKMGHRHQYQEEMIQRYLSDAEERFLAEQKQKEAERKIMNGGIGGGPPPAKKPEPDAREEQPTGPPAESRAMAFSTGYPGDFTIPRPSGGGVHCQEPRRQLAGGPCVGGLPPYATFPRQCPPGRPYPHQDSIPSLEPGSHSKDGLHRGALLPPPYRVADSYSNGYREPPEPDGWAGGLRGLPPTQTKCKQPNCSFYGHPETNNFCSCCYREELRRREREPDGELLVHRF
How it was run: as §1

[3] = molecular target: PRPF8 (UniProt Q6P2Q9)
How it was run: as §1

[4] = molecular target: T3, PSMD7 (UniProt P51665)
T3 sequence (whole entry): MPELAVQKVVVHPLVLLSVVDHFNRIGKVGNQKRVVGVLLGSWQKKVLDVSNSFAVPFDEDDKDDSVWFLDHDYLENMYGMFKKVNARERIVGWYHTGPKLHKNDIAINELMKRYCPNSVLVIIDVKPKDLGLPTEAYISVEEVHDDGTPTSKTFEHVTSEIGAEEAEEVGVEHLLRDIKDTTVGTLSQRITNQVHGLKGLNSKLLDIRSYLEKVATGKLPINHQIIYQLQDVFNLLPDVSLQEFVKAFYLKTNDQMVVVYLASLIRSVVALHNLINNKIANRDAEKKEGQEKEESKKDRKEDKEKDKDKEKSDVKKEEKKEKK
How it was run: as §1

[5] = molecular target: UCHL1 (UniProt P09936)
How it was run: as §1

[6] = molecular target: T4, UCHL3 (UniProt P15374)
T4 sequence (whole entry): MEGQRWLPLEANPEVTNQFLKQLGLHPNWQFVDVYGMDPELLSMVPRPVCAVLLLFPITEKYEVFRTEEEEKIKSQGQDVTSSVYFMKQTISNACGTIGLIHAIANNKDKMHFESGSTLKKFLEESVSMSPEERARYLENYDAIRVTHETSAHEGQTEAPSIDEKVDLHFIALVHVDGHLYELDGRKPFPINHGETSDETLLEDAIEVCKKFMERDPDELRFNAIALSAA
How it was run: as §1

[7] = molecular target: T5, UCHL5 (UniProt Q9Y5K5)
T5 sequence (whole entry): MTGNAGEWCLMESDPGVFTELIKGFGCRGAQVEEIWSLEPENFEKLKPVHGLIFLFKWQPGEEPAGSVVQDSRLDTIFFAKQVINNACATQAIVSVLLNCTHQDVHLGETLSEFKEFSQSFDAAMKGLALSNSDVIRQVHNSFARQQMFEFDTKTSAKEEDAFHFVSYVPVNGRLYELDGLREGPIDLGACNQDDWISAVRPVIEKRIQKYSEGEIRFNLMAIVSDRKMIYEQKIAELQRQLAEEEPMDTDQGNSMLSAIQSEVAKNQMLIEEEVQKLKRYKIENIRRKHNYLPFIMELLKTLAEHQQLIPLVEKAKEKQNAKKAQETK
How it was run: as §1

[8] = molecular target: USP10 (UniProt Q14694)
How it was run: as §1

[9] = molecular target: T6, USP15 (UniProt Q9Y4E8)
T6 sequence (whole entry): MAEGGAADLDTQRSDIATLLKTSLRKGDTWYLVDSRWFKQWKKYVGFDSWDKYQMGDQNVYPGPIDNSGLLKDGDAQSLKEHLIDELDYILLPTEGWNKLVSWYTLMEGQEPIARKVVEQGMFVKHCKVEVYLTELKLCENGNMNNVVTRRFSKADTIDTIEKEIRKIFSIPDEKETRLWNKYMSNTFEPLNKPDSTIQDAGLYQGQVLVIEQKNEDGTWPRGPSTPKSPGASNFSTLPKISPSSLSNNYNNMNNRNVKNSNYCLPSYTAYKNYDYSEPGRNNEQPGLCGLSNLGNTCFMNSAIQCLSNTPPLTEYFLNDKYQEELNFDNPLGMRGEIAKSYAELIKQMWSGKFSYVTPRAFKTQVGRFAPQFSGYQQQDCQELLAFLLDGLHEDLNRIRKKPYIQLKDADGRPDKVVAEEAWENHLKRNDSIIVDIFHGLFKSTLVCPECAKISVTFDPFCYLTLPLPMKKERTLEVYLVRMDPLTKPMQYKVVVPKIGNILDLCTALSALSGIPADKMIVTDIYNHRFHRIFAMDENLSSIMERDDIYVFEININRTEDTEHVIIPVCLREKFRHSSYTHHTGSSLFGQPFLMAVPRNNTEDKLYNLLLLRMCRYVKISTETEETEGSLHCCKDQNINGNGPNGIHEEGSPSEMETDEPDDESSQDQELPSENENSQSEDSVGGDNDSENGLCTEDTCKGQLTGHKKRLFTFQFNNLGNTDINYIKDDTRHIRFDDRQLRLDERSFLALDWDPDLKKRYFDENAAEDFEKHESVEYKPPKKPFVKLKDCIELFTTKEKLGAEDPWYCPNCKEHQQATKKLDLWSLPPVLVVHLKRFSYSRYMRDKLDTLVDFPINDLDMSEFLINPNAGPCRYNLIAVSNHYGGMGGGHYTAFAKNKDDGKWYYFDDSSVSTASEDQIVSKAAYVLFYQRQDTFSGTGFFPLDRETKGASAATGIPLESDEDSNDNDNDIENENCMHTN
How it was run: as §1

Measured: log2 ratio of Biotin-Ahx-Ub-VS probe labelling

UCHL1, sequence (P09936 whole entry, looked up): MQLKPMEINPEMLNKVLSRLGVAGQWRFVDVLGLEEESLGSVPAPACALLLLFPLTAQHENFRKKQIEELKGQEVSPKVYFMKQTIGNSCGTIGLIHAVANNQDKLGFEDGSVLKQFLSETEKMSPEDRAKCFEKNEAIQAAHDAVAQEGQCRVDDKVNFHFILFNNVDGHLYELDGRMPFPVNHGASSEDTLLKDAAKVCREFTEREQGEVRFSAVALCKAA
USP10, sequence (Q14694 whole entry): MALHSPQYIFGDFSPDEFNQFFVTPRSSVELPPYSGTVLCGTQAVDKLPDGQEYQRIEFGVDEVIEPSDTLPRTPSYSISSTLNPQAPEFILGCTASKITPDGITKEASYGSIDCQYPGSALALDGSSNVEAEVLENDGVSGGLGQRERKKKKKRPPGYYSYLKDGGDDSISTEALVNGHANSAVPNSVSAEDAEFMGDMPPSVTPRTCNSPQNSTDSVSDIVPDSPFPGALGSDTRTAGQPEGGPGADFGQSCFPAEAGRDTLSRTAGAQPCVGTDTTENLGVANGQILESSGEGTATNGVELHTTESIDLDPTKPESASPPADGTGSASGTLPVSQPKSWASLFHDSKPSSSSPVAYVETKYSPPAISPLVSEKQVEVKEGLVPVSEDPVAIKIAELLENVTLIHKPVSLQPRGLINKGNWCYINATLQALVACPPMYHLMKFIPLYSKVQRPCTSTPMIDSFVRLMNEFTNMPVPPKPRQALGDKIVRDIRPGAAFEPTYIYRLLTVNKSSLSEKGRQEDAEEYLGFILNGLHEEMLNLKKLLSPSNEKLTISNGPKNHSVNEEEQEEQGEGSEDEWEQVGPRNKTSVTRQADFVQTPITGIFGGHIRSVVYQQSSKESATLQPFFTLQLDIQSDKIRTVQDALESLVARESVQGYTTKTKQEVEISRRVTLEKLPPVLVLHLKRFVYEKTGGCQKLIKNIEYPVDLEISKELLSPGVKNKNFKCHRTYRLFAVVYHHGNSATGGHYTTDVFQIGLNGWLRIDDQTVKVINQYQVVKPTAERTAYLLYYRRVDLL

O=C(CCl)NCc1ccc(N2CCOCC2)nc1
inactive: [1] -0.139 | [2] -0.502 | [3] -0.0538 | [4] -0.249 | [6] 0.0731 | [7] -0.235 | [8] -0.0833 | [9] -0.285
active: [5] -1.45
